Screens (PubChem BioAssay)
IL-1B inflam inh: blocks inflammasome-driven IL-1 beta release. AID 743279. THP-1 LPS/ATP IL-1B secretion, AlphaLISA, 16 h; active compounds read low. actives 4.7% (n = 360,000). activity change, % at 57.5 µM; in the data active = activity change below about -50%; inconclusive = mostly about -30% to -49%
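Secreted IL-1B measured by AlphaLISA bead assay after 16 h compound exposure of THP-1 cells; compounds (final up to 57.5 uM) added 1 h before LPS (250 ng/mL) and ATP (1.25 mM) stimulation; lower signal means less secretion.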
TDP1 cell noCPT: qHTS for Inhibitors of human tyrosyl-DNA phosphodiesterase 1 (TDP1): qHTS in cells in absence of CPT; DT40 Tdp1-/- hTDP1 cells, no CPT, ATP luminescence, 48 h; actives 15% (n = 420,000); Potency, µM (highest dose often 46.2 µM), usual class: inhibitors; note: nearly all actives have a fitted effect of over 55% in size
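Seeded 400 DT40-hTDP1 cells/well (vehicle DMSO, no 20 nM CPT); pinned compounds; ≥48 hr at 37 °C; CellTiter-Glo luminescence as viability measure.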
HT1080NT lethal: kills 2HG-producing HT-1080-NT fibrosarcoma cells; actives 1.6% (n = 360,000); Potency, µM (doses to about 46.1 µM), actives largely listed as cytotoxic; HT-1080-NT fibrosarcoma viability, CellTiter-Glo ATP luminescence, 48 h;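 note: NT is the 2HG producing partner of a matched IDH1 knockdown line; nearly all actives have a fitted effect of over 55% in size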
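750 cells/well, RPMI + 5% FBS; 2 h settle, compound pin-transfer, 48 h at 37 degrees C. CellTiter-Glo 10 min RT, luminescence. Normalized to DMSO and media-only wells.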
TDP1 cell CPT: DT40-hTDP1 cell growth loss with CPT | AID 686979 | chicken DT40 Tdp1-/-;hTDP1 cells + 20 nM CPT, ATP luminescence, 48 h | actives 12% (n = 420,000) | Potency, µM (top dose mostly 46.2 µM), usual class: inhibitors; note: nearly all actives have a fitted effect of over 55% in size
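Cell growth measured by CellTiter-Glo luminescence after a minimum 48 h, 37 C compound exposure with 20 nM CPT in Tdp1-knockout DT40 cells stably expressing hTDP1, seeded 400/well; qHTS titration format.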
HT1080 IDH1KD tx: toxicity to HT-1080 IDH1 knockdown cells (counter line) | HT-1080 IDH1 knockdown viability, ATP luminescence, 48 h | Potency, µM (titrated, usually from 46.1 µM), usual class: cytotoxic | actives 2% (n = 360,000)
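Viability of IDH1-knockdown HT-1080 fibrosarcoma cells was assessed by CellTiter-Glo after 48 h at 37 °C with titrated compound; concentration-effect curves were classified by fit quality and response size.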
Hits are given with their value; . = inactive; ? = inconclusive; / = no result shown. Sampled rows, rich in hits. Any-hit rate of the full collection: about 19%. Unless noted, calls come from the whole dose curve; as a rule, active = well fitted curve in the direction sought with a large enough effect; inconclusive = small, poorly fitted or top-dose-only effect, or another doubt; inactive = no such curve, though single readings can be large; an effect the other way counts as inactive or inconclusive.

SMILES	IL-1B inflam inh	TDP1 cell noCPT	HT1080NT lethal	TDP1 cell CPT	HT1080 IDH1KD tx
CCN(CC)CCCNC(=O)c1cn(CC)c2ccc(S(=O)(=O)N3CCc4ccccc4C3)cc2c1=O	.	29.1µM	.	?	.
CCCCCCCCCOC(=O)C[n+]1csc(CCO)c1C	.	10µM	.	?	.
CC(C)c1nc(-c2ccccc2)c(-c2ccccc2)[nH]1	.	21µM	.	?	.
CCc1ccc(-c2cn(-c3nc(C)cc(C)n3)c(=N)o2)cc1	-59	?	.	?	.
Cc1ccc(C)c(S(=O)(=O)N2CCCCC2CCNC(=O)C(=O)NCc2ccccc2)c1 (configuration not stated)	.	18µM	?	23µM	?
N#C/C(=C\c1ccc(-c2cccc([N+](=O)[O-])c2)o1)C(=O)Nc1nc(-c2cccs2)cs1	.	?	.	?	.
Cc1ccnc(NS(=O)(=O)c2cnc(Cl)c(Br)c2)c1	-92	.	.	.	.
Cc1ccc(Cl)cc1N1CCN(C2CCCCC2NS(=O)(=O)c2ccccc2)CC1 (configuration not stated)	.	18µM	.	16µM	.
COc1cc(/C=N/Nc2ccc(C(F)(F)F)cn2)cc(OC)c1O	.	18.4µM	?	?	?
COc1cc(C(=O)/C=C/Nc2ccc(NC(C)=O)cc2)cc(OC)c1OC	.	?	?	?	18µM
O=C(Cn1cnc2ccccc2c1=O)N1CCN(Cc2ccc3c(c2)OCO3)CC1	.	.	.	.	.
COc1ccccc1N1CCN(S(=O)(=O)c2cc(C(=O)Nc3ccc(Oc4ccccc4)cc3)ccc2F)CC1	/	5.8µM	/	3.3µM	/
OCC[C@@H]1C[C@H](O)[C@@H](O)[C@]2(OCc3ccc4ccccc4c32)O1	.	.	.	.	.
COc1ccccc1CNC(=O)CCc1nnc2ccc(NCCCN3CCCC3=O)nn12	.	.	.	.	.
Cc1cc(C)c(NC(=O)/C(=C/c2ccccc2)c2ccccc2)c(C)c1	.	20.6µM	.	23.1µM	.
Cc1ccc(N2C(=O)CS(=O)(=O)C23C(=O)N(Cc2cccc(F)c2)c2ccccc23)cc1Cl (configuration not stated)	/	23µM	/	23µM	/
Oc1ccc(Cl)cc1/C=N/c1nccs1	.	11.2µM	.	12.6µM	?
CCN(CC(=O)Nc1c(F)cccc1F)C(=O)CCNC(=O)c1ccc([N+](=O)[O-])cc1	.	.	.	.	.
O=C(NCc1ccc(Cl)cc1)c1cnc2sc(N3CCOCC3)nn2c1=O	/	.	/	?	/
Clc1cccc(-n2ncc3c(N4CCN(Cc5ccccc5)CC4)ncnc32)c1	/	?	/	23µM	/
O=C(CCCC1=NS(=O)(=O)c2ccccc2N1)N1CCN(c2ccccc2)CC1	.	?	.	?	.
Cc1cc(C(=O)Nc2cccnc2)no1	.	?	.	?	.
C[C@H]1CC[C@]2(O[C@H](CCO)C[C@@H](O)[C@@H]2O)O1	.	.	.	.	.
COc1ccc(CN(C2CCCCC2C)S(=O)(=O)c2ccc(S(=O)(=O)N(C)C)cc2)cc1OC (configuration not stated)	.	21µM	.	16µM	.
CCn1c(C)nc2cc(C(N)=O)ccc21	.	.	.	.	.
SMILES	IL-1B inflam inh	TDP1 cell noCPT	HT1080NT lethal	TDP1 cell CPT	HT1080 IDH1KD tx
Cc1ccc(Cn2c(CN3CCN(c4cccc(Cl)c4)CC3)nc3c2c(=O)n(C)c(=O)n3C)cc1	/	?	/	18.4µM	/
N#C/C(=C\c1ccccc1)C(=O)NCc1ccc(F)cc1	-98	?	?	?	?
CCC(CC)C(=O)OCc1cc(=O)n2nc(C3CC3)sc2n1	/	?	/	.	/
CCOc1ccc(N(C)S(=O)(=O)c2cc(-c3cc(C)no3)ccc2OC)cc1	.	15µM	.	23µM	.
CCCC[C@H]1COCCS(=O)(=O)N1Cc1ccc(Br)cc1	.	?	.	?	.
Cc1nnc(SCC(=O)NC2CC2)n1CC1CCCO1 (configuration not stated)	.	.	.	.	.
CC[C@]12c3[nH]c4cc(CCC(=O)N(C)C)ccc4c3CCN1C(=O)[C@@H](CC(=O)NCCCOC)C[C@@H]2C(=O)N1CCN(C(=O)c2ccco2)CC1	.	.	.	.	.
COc1cccc(C2=Nn3c(nnc3-c3ccccc3O)SC2)c1	.	?	.	?	.
CCc1ccc2[nH]c(=O)c(C3C(C#N)=C(N)Oc4c3ccc3cccnc43)cc2c1 (configuration not stated)	.	8.2µM	?	12µM	?
COc1cc(N(C)C)c(OC)cc1/C=C1\Cc2ccccc2C1=O	/	11µM	/	?	/
O=C1C2C(c3ccccc3)CC=CC2[C@H](c2cccc([N+](=O)[O-])c2)N1Cc1ccccc1 (some centres not stated)	.	?	.	16µM	.
COc1ccc(-c2noc(CCCC(=O)N3CCN(c4cc(C)ccc4C)CC3)n2)cc1	.	?	.	?	.
COc1ccccc1NC(=O)C1=C(C)Nc2nc(SCc3ccccc3C)nn2C1CC(C)C (configuration not stated)	/	21µM	/	.	/
CC(C)c1nc2sc3c(=S)nc[nH]c3c2c2c1CCC2	.	23.1µM	.	?	.
COCCNc1cc(C)nc2c(-c3ccccc3OC)c(C)nn12	.	.	.	.	.
O=C(NCc1ccncc1)c1ccc(Oc2ccccc2)cc1	-66	18µM	.	15µM	.
Fc1ccc(-c2nc3c(Cl)cc(C(F)(F)F)cn3c2Cc2cccc(Cl)c2)cc1	.	.	.	.	.
Cc1cccnc1C(NC(=O)C1CCN(Cc2ccc(Oc3ccccc3)cc2)CC1)c1ccccc1 (configuration not stated)	?	18.4µM	23.1µM	14.6µM	18.4µM
O=C(CN1CCN(S(=O)(=O)N2CCCCCC2)CC1)Nc1ccc(Br)cc1	.	?	.	?	.
CC(=O)c1sc(NC(=O)C2(F)C(F)(F)C(F)(F)C(F)(F)C(F)(F)C2(F)F)nc1C	-88	5.8µM	7.1µM	4.1µM	7.1µM
c1ccc2c(c1)NC1(CCCCC1)n1c-2nc2ccccc21	.	.	.	.	?
C#CCN(CC=C)C(=O)CCc1nnc(COc2ccccc2)o1	.	.	.	.	.
CCCN1C(=O)c2ccccc2NC1c1ccc(Cl)c(Cl)c1 (configuration not stated)	.	?	.	?	.
O=C(CCc1ccc(CCC(=O)c2cccs2)s1)c1cccs1	.	.	.	?	.
Cc1ccc(Cn2c(=N)c(C(=O)NCCN3CCOCC3)cc3c(=O)n4ccccc4nc32)cc1	.	?	.	?	.
CCCNC(=O)c1oc2ccc3c(c2c1C)C(O)CC(C)(C)O3 (configuration not stated)	.	.	.	.	.
